IDE act: activators of human insulin-degrading enzyme in cells | P14735 | HEK cells, FAbeta-B cleavage, fluorescence polarization; 0% vehicle, 100% cell-free pure enzyme wells | activation, % at 5.96 µM | hit rate 0.073% among 340,000 | AID 493087;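 active = activation above the mean of all tested compounds plus 3 SD, set per screening campaign, cut at about 17% in these data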
Target sequence (P14735 whole entry, looked up): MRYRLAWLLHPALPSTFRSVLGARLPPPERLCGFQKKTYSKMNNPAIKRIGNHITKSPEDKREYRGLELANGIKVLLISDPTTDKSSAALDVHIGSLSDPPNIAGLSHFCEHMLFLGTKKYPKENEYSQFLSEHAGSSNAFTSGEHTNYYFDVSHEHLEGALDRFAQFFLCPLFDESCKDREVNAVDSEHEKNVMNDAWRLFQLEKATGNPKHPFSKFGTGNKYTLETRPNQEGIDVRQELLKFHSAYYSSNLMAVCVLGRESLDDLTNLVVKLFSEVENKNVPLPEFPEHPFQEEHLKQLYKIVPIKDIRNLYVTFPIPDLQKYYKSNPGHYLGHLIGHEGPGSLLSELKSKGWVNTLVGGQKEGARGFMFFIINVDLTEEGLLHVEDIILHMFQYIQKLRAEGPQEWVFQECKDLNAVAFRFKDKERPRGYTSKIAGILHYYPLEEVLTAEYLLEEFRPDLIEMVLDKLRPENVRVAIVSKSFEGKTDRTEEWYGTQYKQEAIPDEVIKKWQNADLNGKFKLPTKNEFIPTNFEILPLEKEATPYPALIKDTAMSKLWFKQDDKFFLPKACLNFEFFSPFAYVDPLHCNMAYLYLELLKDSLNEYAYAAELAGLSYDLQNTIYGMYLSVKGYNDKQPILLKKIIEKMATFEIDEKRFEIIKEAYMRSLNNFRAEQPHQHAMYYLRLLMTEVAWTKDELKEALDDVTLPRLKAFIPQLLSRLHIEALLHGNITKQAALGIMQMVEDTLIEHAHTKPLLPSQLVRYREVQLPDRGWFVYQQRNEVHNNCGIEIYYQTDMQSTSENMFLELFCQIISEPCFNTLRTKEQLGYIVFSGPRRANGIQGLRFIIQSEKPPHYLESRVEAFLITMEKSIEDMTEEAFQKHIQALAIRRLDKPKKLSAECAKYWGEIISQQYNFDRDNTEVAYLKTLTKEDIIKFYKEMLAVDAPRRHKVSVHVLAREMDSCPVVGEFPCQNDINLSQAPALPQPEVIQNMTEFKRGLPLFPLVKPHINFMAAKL
TPT1 inhibitor: inhibitors of Candida albicans tRNA 2'-phosphotransferase TPT1; hit rate 0.81% among 300,000; inhibition, % at 5 µM; recombinant caTPT1, FP RNA substrate dephosphorylation;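 active = inhibition above the mean of all tested compounds plus 3 SD, set per screening campaign, cut at about 24% in these data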;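 note: plate controls were DMSO alone for no effect and ferristatin control at 100 nM for full effect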
CRFR2-BP antag: antagonists of CRF-binding protein/CRF-R2 receptor complex | HEK293 CRF-R2/CRF-BP, CRF-induced calcium fluorescence | hit rate 0.59% among 350,000 | inhibition, % at 11.8 µM;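 active = inhibition of the ligand-induced calcium signal above about 50% at the single tested concentration, limit read from the data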
CRFBP-R2 agonist: CRF-BP/CRF-R2 complex agonism. HEK293 CRF-R2/CRF-BP, calcium dye fluorescence (FLIPR); percent of saturating CRF peptide response. activation, % at 13.2 µM. hit rate 0.46% among 350,000. AID 588473;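 active = activation of at least 50%, plus an integration ratio under a set limit after plate pattern correction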;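 note: plate controls were neutral control wells without compound for no effect and CRF at EC100 for full effect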
IDE inh: inhibitors of human insulin-degrading enzyme in cells; P14735; hit rate 0.41% among 320,000; HEK cells, FAbetaB cleavage, fluorescence polarization; inhibition, % at 5.59 µM;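 active = percent inhibition above the average of all tested compounds plus 3 SD, set per screening campaign, cut at about 16% in these data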;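 note: IDE supplied by intact live HEK cells; FP after avidin binding of uncleaved biotin substrate so inhibition keeps polarization high; 0% = DMSO wells and 100% = 60 µM reference IDE inhibitor Ii1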
Myeloid diff 2: promotes myeloid progenitor differentiation; ER-HoxA9 myeloid progenitors, lysozyme-GFP differentiation, flow cytometry; calls only at 10 µM; hit rate 1% among 360,000; AID 624256;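 active = normalized GFP-positive differentiation at or above the plate's own cutoff, the solvent-only control mean plus 3 SD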;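 note: cells exposed to compound for four days before flow analysis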
Myeloid diff CP1: myeloid differentiation induction. calls only. shares compounds with Myeloid diff 2. ER-HoxA9 myeloid progenitors, GFP/Mac1 double-positive flow. hit rate 2% among 2,300;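 active = share of green or green-and-red cells above 9 and 9% in run 1 or 4 and 3% in run 2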
GFP autofluor: compound fluorescence in myeloid differentiation counter-screen. ER-HoxA9 myeloid progenitors, no estrogen, GFP autofluorescence flow cytometry; vehicle wells 0%, positive control 100%. hit rate 7.4% among 2,300. shares compounds with Myeloid diff 2. fluorescence response, % (test concentration not listed);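 active = over 5% cells positive for green fluorescent reporter, or over 2% positive for both it and APC stain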;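 note: range taken on the double positive population between DMSO and positive control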
* = called active by the depositor. In the library only some 2.6% were active in any assay of this set; here they are far more common.

Screening NC(N)=NC(=O)c1nc(Cl)c(N)nc1N returned IDE act 2.0, TPT1 inhibitor 4.9, CRFR2-BP antag -44.0, CRFBP-R2 agonist 0.1, IDE inh -3.3, Myeloid diff 2 inactive, Myeloid diff CP1 inactive and GFP autofluor 0.0.
Screening O=C(NCC(c1cccs1)N1CCOCC1)c1ccc(OCc2ccccc2)cc1 (stereo not given) returned IDE act 0.7, CRFR2-BP antag 9.6, CRFBP-R2 agonist 0.3, IDE inh 4.9, Myeloid diff 2 active, Myeloid diff CP1 inactive and GFP autofluor 0.0.
For COc1ccc(C(CNC(=O)c2ccco2)N2CCCC2)cc1 (stereo not given) the results were IDE act 2.2, CRFR2-BP antag 2.3, CRFBP-R2 agonist 0.2, IDE inh -1.0 and Myeloid diff 2 inactive.
Screening CCC(=O)NCCc1nc2ccccc2n1Cc1ccc(C)cc1 returned IDE act 0.5, TPT1 inhibitor -0.3, CRFR2-BP antag 7.2, CRFBP-R2 agonist 0.0, IDE inh -0.3 and Myeloid diff 2 inactive.
Screening CC(=O)NNC(=O)CCC(=O)Nc1ccccc1 returned IDE act -1.1, TPT1 inhibitor -5.2, CRFR2-BP antag 11.4, CRFBP-R2 agonist -1.8, IDE inh 2.7, Myeloid diff 2 inactive, Myeloid diff CP1 inactive and GFP autofluor 86.0*.
O=S(=O)(c1ccc(=S)[nH]c1)N1CCCC1 was read as IDE act -17.0, CRFR2-BP antag -17.5, CRFBP-R2 agonist -4.2, IDE inh 1.4, Myeloid diff 2 active, Myeloid diff CP1 inactive and GFP autofluor 61.9*.
`CCC/C(=N\NC(=O)C1CC1)c1ccc(Br)cc1` gave IDE act 1.1, TPT1 inhibitor -2.4, CRFR2-BP antag -2.9, CRFBP-R2 agonist -3.4, IDE inh 3.8 and Myeloid diff 2 inactive.
Screening CN(C(=O)Cn1nnc(-c2cccnc2)n1)C1CCCCC1 returned TPT1 inhibitor -2.3, CRFR2-BP antag 8.1, CRFBP-R2 agonist 1.3 and IDE inh 1.5.
For Cc1ccc(NC(=O)C2CCCN(C3=NS(=O)(=O)c4ccccc43)C2)c(O)c1 (stereo not given) the results were IDE act 0.3, CRFR2-BP antag 0.0, CRFBP-R2 agonist 2.4, IDE inh 2.5, Myeloid diff 2 active, Myeloid diff CP1 inactive and GFP autofluor 20.8*.
For O=C1N/C(=C/c2cccs2)C(=O)N1Cc1ccccc1F the results were IDE act 3.3, TPT1 inhibitor 1.7, CRFR2-BP antag 4.2, CRFBP-R2 agonist -0.5, IDE inh -2.2 and Myeloid diff 2 inactive.
Screening C[C@H]1CN([C@@H](C)CO)C(=O)c2cc(NC(=O)CCN3CCOCC3)ccc2O[C@H]1CN(C)C(=O)Nc1ccc(F)cc1 returned IDE act 1.3, CRFR2-BP antag -5.6, CRFBP-R2 agonist 1.9, IDE inh -2.6 and Myeloid diff 2 inactive.
`CCOc1ccc(N(CC(=O)Nc2cc(Cl)ccc2C)S(C)(=O)=O)cc1` gave IDE act 5.0, TPT1 inhibitor -3.6, CRFR2-BP antag -8.9, CRFBP-R2 agonist -0.2, IDE inh -4.5, Myeloid diff 2 active, Myeloid diff CP1 inactive and GFP autofluor 0.0.
`Cc1cc(=O)[nH]c(Nc2cccc(Cl)c2C)n1` gave IDE act 1.9, TPT1 inhibitor 0.2, CRFR2-BP antag -4.6, CRFBP-R2 agonist -0.1, IDE inh -3.1 and Myeloid diff 2 inactive.
CCCCNC(=O)c1nc(-c2cnc(C)cn2)oc1-c1ccc(Cl)cc1 was read as Myeloid diff 2 inactive.
`O=C(O)c1ccc(-c2ccc(O)c(F)c2)cc1` gave IDE act 6.0, TPT1 inhibitor -4.9, CRFR2-BP antag 19.0, CRFBP-R2 agonist -1.6, IDE inh 1.1, Myeloid diff 2 inactive, Myeloid diff CP1 inactive and GFP autofluor 0.4.
`Cc1ccc(S(=O)(=O)CCSc2n[nH]c(=O)n2-c2ccccc2)cc1` gave TPT1 inhibitor 0.6, CRFR2-BP antag -0.8, CRFBP-R2 agonist -0.7, IDE inh -1.3, Myeloid diff 2 inactive, Myeloid diff CP1 inactive and GFP autofluor 0.0.
Screening O=C(Nc1ccc([N+](=O)[O-])cc1Cl)c1cccc([N+](=O)[O-])c1 returned CRFR2-BP antag 24.9, CRFBP-R2 agonist -1.4 and Myeloid diff 2 inactive.
For O=C(/C=C/[C@H]1O[C@@H](n2ccc(=O)[nH]c2=O)[C@H](O)[C@@H]1O)NCc1cccc2ccccc12 the results were Myeloid diff 2 active, Myeloid diff CP1 inactive and GFP autofluor 0.4.
CCC(=O)NC(=S)Nc1ccc(NC(=O)c2ccccc2[N+](=O)[O-])cc1 was read as IDE act 2.8, TPT1 inhibitor 3.9, CRFR2-BP antag 10.4, CRFBP-R2 agonist 1.5, IDE inh -3.4, Myeloid diff 2 inactive, Myeloid diff CP1 inactive and GFP autofluor 0.7.
For CN(Cc1nc(-c2cnccn2)no1)C1CC(C)(C)NC(C)(C)C1 the results were IDE act 1.7, TPT1 inhibitor -2.5, CRFR2-BP antag 1.1, CRFBP-R2 agonist 1.4, IDE inh -0.3, Myeloid diff 2 inactive, Myeloid diff CP1 inactive and GFP autofluor 0.0.
Screening COc1nc(OC)nc(N2CCC(C(=O)NCC3CCCCC3)CC2)n1 returned IDE act -5.8, TPT1 inhibitor 2.6, CRFR2-BP antag 8.7, CRFBP-R2 agonist -1.1, IDE inh 4.6 and Myeloid diff 2 inactive.
COc1cc(CO)cc(Br)c1OCc1cccnc1 was read as IDE act 2.8, TPT1 inhibitor -0.4, CRFR2-BP antag -3.5, CRFBP-R2 agonist 5.3, IDE inh -3.6 and Myeloid diff 2 inactive.
CNCC[C@H](Oc1cccc2ccccc12)c1cccs1 was read as IDE act 6.5, TPT1 inhibitor 8.9, CRFR2-BP antag -48.0, CRFBP-R2 agonist 0.2, IDE inh -4.7, Myeloid diff 2 inactive, Myeloid diff CP1 inactive and GFP autofluor 0.0.
For COC(=O)CC1Nc2ccccc2SC1=O (stereo not given) the results were IDE act 0.1, TPT1 inhibitor -0.3, CRFR2-BP antag -8.2, CRFBP-R2 agonist -2.4, IDE inh 2.0, Myeloid diff 2 inactive, Myeloid diff CP1 inactive and GFP autofluor 0.0.

Assay outcomes deposited in PubChem BioAssay by several laboratories.
